This is an account of results in PubChem BioAssay (NCATS).

Records with an inconclusive call do not appear. A call without a number means that no potency is given here. Activity calls are given as the source filed them. Calls come from the whole dose curve; as a rule, active = well fitted inhibition curve with a large enough effect; inconclusive = small, poorly fitted or top-dose-only effect; inactive = flat fitted curve, though single readings scatter.

Calcium and integrin-binding protein 1 (Homo sapiens), sequence (Q99828 whole entry, looked up): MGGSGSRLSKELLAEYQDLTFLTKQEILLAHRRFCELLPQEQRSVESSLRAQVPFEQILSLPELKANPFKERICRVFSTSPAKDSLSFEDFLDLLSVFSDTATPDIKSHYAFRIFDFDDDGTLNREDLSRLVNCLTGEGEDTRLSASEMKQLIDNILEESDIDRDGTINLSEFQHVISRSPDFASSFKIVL

This assay addresses Calcium and integrin-binding protein 1 (Homo sapiens) (UniProt Q99828). In words: Primary qHTS for Identification of Calcium Integrin Binding Protein 1 (CIB1) Competitor (AID 1508620).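 Note: GST tagged CIB1 binding a fluorescein labelled alphaIIb integrin peptide tracer; top concentration of the series differs between compounds.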 To be noted: CIB1-GST / FITC-alphaIIb peptide fluorescence polarization; series mostly up to 114 µM. The method, boiled down: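 CIB1-GST (1 uM final) and compound incubated 15 min at room temperature before adding FITC-alphaIIb peptide tracer (100 nM final). Competition for binding read by fluorescence polarization (ex 480, em 540) after another 15 min at room temperature.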
(Quantitative high-throughput screening tests each substance at several concentrations.)
In the case of `COc1cccc(S(=O)(=O)NC2CCN(C#N)C2)c1` (configuration not stated), the Potency result was “inactive”.

Turning to `Cc1ccc(NS(=O)(=O)c2cc3c(cc2Cl)NC(=O)CO3)cc1C`, the Potency result was “inactive”.

In the case of `O=[S+]([O-])(c1c(F)cccc1F)N1CCN([S+](=O)([O-])c2cccc3nonc23)CC1`, the Potency entry is “inactive”.

As for `Cn1nnnc1Sc1ncnc2scc(-c3cccc4ccccc34)c12`, the Potency entry was “inactive”.

Turning to `N#Cc1c(-c2ccc(Cl)cc2)no[n+]1[O-]`, the Potency entry is “inactive”.

`O=C(/C=C/c1cccs1)Nc1cccc([S+](=O)([O-])Nc2ccccc2F)c1`: the Potency entry was “inactive”.

In the case of `Cc1cc(C=CC#N)cc(C)c1Nc1nc(Nc2ccc3c(c2)OCO3)c2[nH]cnc2n1`, the Potency entry was “inactive”.

Turning to `C/C(=C\c1ccc2c(c1)OCCO2)C1Nc2cccc3cccc(c23)N1`, the Potency entry is “inactive”.

`O=C(Oc1cccnc1)c1cccs1`: the Potency entry is “inactive”.

For the compound `CC(=O)Nc1ccc(S(=O)(=O)N2CCN(S(=O)(=O)c3c(F)cccc3F)CC2)cc1`, the Potency entry is “inactive”.

For `Cc1ccc(NS(=O)(=O)c2cc3c(cc2N(C)CCN(C)C)NC(=O)CC3)cc1C`, the Potency result is “inactive”.

`Cc1noc(C)c1-c1ccc2ncnc(NCc3ccc(C(F)(F)F)o3)c2c1`: the Potency entry was “inactive”.

`Cc1cc(C)nc(NC(=S)N2CCN(c3nccc4ccccc34)CC2)c1`: the Potency entry was “inactive”.

Consider `O=C(Nc1cccc(-c2nn3c(=O)cc(N4CCNCC4)nc3s2)c1)c1ccon1`, for which the Potency entry was “inactive”.

As to `Nc1c(-c2ccccc2)cc[nH]c1=O`, the Potency result was “inactive”.

For `Cc1cccc(CNc2ccnc(-c3ccc(C(F)(F)F)cc3)n2)c1`, the Potency entry is “inactive”.

Take `COc1cccc(Nc2ccc(N3CCN(C(C)=O)CC3)cc2)c1OC`: the Potency entry was “inactive”.

For the compound `Cc1c(P(=S)(c2ccccc2)c2ccccc2)c2ccccc2n1CCCc1ccccc1`, the Potency entry was “inactive”.

Consider `O=C(Nc1ccc(-c2nc3ccccc3[nH]2)cc1)c1ccc(C(F)(F)F)cc1`, for which the Potency entry was “inactive”.

Take `CC(C)(C)OC(=O)Cc1nnc(-c2cc3ccccc3[nH]2)o1`: the Potency result was “inactive”.

With `O=C(O)c1ccc(CSc2nnc(-c3cccc([S+](=O)([O-])NC4CCCC4)c3)n2-c2ccccc2)cc1`, the Potency entry was “inactive”.

In the case of `CCN(CC)c1ccc(NC(=O)Nc2ccc(C(C)=O)cc2)cc1`, the Potency result was “inactive”.
